Experimental data: ChEMBL document CHEMBL3988442, “University of Dundee, Small-Polar-MMV Screening Library” (2021)
For some of these results: Results with a measured potency or affinity are listed apart.

Key:
Set-up in all cases: scale not given: direction of the effect not stated beside the values
[1] = molecular target: Protein translocase subunit SecA (Escherichia coli (strain K12)) (UniProt P10408); test: Assay to Identify E. coli SecA ATPase Inhibitors; type: functional; conditions: 30 µM
[2] = molecular target: T1, Ubiquitin-activating enzyme e1, putative (Leishmania donovani (strain BPK282A1)) (UniProt E9BSI1); test: Leishmania donovani Ubiquitin Activating Enzyme (LdE1); type: functional; conditions: 30 µM
T1 sequence (whole entry): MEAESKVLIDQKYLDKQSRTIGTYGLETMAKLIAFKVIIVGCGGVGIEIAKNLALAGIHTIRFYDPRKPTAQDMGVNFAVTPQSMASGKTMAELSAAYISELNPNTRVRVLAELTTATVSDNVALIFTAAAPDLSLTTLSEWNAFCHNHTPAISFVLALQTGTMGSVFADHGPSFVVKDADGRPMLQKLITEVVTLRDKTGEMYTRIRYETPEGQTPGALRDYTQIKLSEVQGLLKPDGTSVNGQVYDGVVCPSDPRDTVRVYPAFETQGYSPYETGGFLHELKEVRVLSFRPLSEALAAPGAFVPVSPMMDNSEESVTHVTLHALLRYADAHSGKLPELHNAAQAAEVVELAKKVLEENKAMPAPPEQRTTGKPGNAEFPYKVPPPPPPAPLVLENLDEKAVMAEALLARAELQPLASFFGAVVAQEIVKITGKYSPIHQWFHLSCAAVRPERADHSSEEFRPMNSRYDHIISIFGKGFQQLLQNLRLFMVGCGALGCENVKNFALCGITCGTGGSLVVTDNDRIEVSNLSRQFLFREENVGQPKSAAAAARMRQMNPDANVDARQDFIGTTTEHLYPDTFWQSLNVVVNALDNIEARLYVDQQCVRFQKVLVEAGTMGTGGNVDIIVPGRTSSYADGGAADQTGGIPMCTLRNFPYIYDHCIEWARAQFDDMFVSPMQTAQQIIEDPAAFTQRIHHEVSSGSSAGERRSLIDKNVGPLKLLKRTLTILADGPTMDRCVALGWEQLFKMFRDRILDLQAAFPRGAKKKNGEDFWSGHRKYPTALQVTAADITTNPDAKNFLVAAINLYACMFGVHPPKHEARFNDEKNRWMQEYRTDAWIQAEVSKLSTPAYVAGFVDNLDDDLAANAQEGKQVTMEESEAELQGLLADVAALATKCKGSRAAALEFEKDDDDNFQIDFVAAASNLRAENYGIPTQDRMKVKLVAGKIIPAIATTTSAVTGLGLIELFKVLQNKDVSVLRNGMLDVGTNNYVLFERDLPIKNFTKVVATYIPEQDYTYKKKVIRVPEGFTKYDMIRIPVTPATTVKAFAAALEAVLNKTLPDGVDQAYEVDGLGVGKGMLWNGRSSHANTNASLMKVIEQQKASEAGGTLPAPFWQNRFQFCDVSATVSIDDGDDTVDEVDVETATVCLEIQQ

[3] = molecular target: AMP-activated protein kinase, AMPK (Homo sapiens) (UniProt P54646+O43741+P54619+Q9UGJ0+Q9Y478+Q13131+Q9UGI9); test: AMP-dependent Kinase enzyme assay. An in vitro enzyme assay that detects ADP turnover that is directly proportional to AMPK activity. This uses naive AMPK that is activated during the assay with MK-8722; type: functional; conditions: 30 µM
[4] = molecular target: Sialic acid-binding Ig-like lectin 9 (Homo sapiens) (UniProt Q9Y336); test: Hs-Siglec9 ALPHAscreen SOP 20170721; conditions: 10 µM
[5] = test system: Trypanosoma cruzi; test: Trypanosoma cruzi phosphomannomutase and mannose-1-phosphate guanylyltransferase assay; type: functional; conditions: 10 µM
[6] = molecular target: T2, Arginase-2, mitochondrial (Homo sapiens) (UniProt P78540); test: in vitro enzyme assay to detect the production of urea directly proportional to the activity of Arginase II; type: functional; conditions: 33.3 µM; note: in the data most compounds retested in dose-response had high values
T2 sequence (whole entry): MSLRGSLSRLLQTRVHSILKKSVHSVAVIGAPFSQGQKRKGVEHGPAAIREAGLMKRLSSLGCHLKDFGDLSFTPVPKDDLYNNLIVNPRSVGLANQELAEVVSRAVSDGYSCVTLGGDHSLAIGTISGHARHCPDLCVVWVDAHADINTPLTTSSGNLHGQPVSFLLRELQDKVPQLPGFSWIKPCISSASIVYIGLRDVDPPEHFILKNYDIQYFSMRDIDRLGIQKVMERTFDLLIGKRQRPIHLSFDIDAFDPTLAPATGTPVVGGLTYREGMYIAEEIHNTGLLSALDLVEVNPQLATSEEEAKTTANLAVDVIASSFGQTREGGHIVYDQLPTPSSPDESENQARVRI

[7] = molecular target: T3, Proteasome subunit beta (Trypanosoma cruzi) (UniProt O96673); test: Trypanosoma cruzi proteasome chymotrypsin-like activity (TcProtChymo) assay.; note: in the data most compounds retested in dose-response had high values; type: functional; conditions: 9.37 µM
T3 sequence (whole entry): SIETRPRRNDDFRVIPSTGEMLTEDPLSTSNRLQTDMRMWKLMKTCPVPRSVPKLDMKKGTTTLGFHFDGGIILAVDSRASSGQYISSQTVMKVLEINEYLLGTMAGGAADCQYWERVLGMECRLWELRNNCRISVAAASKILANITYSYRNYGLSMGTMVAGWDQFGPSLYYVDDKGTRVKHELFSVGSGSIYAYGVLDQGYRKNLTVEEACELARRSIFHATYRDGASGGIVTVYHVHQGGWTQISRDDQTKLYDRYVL

[8] = species: Homo sapiens; test: To identify inhibition of the IFN signalling (Jak-Stat) pathway via expression of an eGFP reporter gene under the control of an IFN-stimulated response element (ISRE) containing MxA promoter.; type: functional; conditions: 30 µM
[9] = molecular target: T4, Tyrosyl-tRNA synthetase, putative (Trypanosoma cruzi (strain CL Brener)) (UniProt Q4DSP6); test: Trypanosoma cruzi tyrosyl tRNA synthetase (TcYRS) _High Tyrosine SOP; type: functional; conditions: 30 µM; note: in the data most compounds retested in dose-response had high values
T4 sequence (whole entry): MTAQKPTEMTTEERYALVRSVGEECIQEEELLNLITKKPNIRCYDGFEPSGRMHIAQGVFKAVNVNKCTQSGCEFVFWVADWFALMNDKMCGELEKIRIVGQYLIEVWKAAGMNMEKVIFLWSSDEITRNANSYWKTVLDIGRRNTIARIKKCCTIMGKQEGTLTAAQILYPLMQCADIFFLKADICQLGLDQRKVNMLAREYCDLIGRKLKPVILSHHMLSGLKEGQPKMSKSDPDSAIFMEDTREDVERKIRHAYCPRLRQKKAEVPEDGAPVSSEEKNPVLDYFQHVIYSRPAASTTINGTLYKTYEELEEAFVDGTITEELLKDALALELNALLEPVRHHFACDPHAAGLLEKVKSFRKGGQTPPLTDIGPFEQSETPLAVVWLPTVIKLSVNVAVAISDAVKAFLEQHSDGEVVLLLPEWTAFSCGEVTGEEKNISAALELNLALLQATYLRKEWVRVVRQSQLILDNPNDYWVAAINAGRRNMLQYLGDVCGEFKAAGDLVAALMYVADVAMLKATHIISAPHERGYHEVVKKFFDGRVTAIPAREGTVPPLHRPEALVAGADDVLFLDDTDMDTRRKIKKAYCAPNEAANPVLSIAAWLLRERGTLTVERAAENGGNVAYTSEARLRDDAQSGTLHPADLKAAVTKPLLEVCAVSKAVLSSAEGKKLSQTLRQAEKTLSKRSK

[10] = molecular target: T4, Tyrosyl-tRNA synthetase, putative (Trypanosoma cruzi (strain CL Brener)); test: Trypanosoma cruzi tyrosyl tRNA synthetase (TcYRS) SOP; type: functional; conditions: 30 µM
[11] = molecular target: Chromo domain-containing protein 1 (Saccharomyces cerevisiae (strain ATCC 204508 / S288c) (Baker's yeast)) (UniProt P32657); test: ScCHD-1 Enzyme Inhibition Assay; type: functional; conditions: 30 µM; note: in the data most compounds retested in dose-response had high values
Chromo domain-containing protein 1 (Saccharomyces cerevisiae (strain ATCC 204508 / S288c) (Baker's yeast)), sequence (P32657 whole entry, the tested form may be a part): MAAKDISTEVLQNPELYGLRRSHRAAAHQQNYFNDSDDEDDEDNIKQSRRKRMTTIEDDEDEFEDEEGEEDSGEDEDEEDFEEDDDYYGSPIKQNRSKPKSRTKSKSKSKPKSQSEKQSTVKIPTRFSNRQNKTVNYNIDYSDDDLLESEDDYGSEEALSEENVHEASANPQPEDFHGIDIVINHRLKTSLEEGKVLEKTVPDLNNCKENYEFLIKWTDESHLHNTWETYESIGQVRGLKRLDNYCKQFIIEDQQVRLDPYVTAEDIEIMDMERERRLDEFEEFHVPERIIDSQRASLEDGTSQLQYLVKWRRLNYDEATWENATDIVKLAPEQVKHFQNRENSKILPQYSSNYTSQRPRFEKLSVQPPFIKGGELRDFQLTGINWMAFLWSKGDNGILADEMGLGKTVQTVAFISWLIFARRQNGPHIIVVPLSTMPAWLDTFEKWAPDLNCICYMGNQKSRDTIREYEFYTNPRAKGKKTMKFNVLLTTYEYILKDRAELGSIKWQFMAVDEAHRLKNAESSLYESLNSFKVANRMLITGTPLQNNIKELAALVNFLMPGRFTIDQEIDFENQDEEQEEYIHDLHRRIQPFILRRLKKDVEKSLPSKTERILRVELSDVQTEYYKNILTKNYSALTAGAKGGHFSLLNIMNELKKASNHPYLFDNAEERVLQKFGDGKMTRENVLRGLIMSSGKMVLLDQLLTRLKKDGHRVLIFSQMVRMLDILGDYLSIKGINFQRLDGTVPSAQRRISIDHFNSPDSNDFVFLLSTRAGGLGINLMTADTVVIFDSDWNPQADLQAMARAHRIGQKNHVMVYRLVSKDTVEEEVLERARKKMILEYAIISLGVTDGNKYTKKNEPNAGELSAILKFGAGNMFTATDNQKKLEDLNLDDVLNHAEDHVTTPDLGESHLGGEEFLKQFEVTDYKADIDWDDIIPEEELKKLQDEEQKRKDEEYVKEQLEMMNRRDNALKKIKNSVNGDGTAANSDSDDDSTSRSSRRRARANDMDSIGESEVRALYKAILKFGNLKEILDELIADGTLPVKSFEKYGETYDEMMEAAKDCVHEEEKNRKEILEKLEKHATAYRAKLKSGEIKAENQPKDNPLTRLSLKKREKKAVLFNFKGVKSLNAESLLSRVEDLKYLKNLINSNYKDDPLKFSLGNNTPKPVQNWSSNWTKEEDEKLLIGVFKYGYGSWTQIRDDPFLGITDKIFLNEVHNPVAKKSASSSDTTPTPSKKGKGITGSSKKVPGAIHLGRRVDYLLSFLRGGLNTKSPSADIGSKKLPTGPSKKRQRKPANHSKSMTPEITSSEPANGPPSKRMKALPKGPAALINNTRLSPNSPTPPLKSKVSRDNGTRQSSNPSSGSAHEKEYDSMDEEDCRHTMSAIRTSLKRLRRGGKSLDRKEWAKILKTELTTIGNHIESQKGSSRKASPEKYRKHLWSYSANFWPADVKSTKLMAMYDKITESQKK

Sialic acid-binding Ig-like lectin 9 (Homo sapiens), sequence (Q9Y336 whole entry): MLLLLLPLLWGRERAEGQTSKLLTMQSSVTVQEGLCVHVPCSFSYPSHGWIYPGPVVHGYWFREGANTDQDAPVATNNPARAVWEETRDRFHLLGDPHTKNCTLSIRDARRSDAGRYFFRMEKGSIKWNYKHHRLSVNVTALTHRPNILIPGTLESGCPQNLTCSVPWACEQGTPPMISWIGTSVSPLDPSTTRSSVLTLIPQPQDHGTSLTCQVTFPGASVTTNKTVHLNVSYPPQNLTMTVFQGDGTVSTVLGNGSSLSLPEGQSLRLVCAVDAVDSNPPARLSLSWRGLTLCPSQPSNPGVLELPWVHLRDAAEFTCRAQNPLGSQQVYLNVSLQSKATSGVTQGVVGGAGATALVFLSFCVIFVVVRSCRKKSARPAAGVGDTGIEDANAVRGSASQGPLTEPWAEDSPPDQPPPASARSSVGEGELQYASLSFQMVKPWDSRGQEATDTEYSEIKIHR
Protein translocase subunit SecA (Escherichia coli (strain K12)), sequence (P10408 whole entry): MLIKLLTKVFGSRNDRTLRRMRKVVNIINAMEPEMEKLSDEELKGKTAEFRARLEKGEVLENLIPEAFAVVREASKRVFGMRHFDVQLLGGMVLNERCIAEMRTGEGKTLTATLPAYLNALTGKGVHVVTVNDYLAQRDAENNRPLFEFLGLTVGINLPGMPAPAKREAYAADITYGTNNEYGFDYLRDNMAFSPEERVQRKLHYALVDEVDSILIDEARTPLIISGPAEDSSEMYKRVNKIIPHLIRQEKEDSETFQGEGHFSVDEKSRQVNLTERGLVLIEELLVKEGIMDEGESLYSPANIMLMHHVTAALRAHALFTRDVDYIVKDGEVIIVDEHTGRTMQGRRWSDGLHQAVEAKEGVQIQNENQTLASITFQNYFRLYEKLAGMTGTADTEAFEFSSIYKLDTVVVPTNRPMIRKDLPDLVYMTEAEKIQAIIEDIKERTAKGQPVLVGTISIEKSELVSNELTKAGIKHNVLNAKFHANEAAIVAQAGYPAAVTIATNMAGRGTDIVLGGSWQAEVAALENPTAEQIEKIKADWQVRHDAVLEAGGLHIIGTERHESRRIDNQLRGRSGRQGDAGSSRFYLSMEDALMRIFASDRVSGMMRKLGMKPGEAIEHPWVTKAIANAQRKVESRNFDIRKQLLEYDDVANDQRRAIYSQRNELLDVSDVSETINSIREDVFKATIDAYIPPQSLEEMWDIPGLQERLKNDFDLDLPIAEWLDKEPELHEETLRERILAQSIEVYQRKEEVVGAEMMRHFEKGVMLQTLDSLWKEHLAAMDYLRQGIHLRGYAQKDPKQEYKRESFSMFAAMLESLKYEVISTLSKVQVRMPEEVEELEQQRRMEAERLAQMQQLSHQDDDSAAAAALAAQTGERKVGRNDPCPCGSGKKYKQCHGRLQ

Structure (SMILES)	Percent Effect [1]	Percent Effect [2]	Percent Effect [3]	Percent Effect [4]	Percent Effect [5]	Percent Effect [6]	Percent Effect [7]	Percent Effect [8]	Percent Effect [9]	Percent Effect [10]	Percent Effect [11]
OC(COCc1cccs1)CN1CCC(c2ccn[nH]2)CC1 (configuration not stated)	0.446%	15.2%	-3.7%	-4.14%	-8.03%	3.42%	8.6%	16.3%	-2.46%	8.86%	-3.55%
COc1ccc(NC(=O)CCC2CCCN(Cc3ncon3)C2)c(C)c1 (configuration not stated)	-3.42%	2.67%	-0.626%	-0.0167%	-5.36%	-3.65%	22%	22.2%	6.01%	11.1%	-6.4%
CC(NC(=O)CNCCn1cccn1)c1ccc2c(c1)OCCO2 (configuration not stated)	-2.65%	-7.79%	0.13%	7.51%	5.62%	1.07%	7.6%	-0.448%	8.74%	9.76%	-7.52%
NC(=O)c1cccc(CC2CCN(C(=O)CCCN3CCOCC3)C2)c1 (configuration not stated)	-2.51%	-2.74%	4.39%	-12.6%	-1.18%	-2.27%	-3.02%	6.37%	2.15%	2.5%	-1.16%
CCS(=O)(=O)N1CCC2(CC(=O)N(c3cccc(C)c3)C2)C1 (configuration not stated)	-2.42%	8%	-0.745%	0.841%	1.54%	-48.9%	8.21%	-25.8%	8.33%	27.5%	-6.79%
COCCN1CCN(C(=O)c2ccncc2F)Cc2cccnc21	2.77%	6.67%	4.36%	-2.01%	-10.6%	-1.58%	20.3%	0.197%	3.17%	-5.13%	-10.5%
Cn1ncc2c1NC(=O)CC2c1ccc(Cl)cc1Cl (configuration not stated)	-0.731%	2.63%	4.33%	1.29%	-8.67%	-1.18%	11.8%	18%	0%	2.6%	-4.32%
O=C(c1ccncc1)N1Cc2ccccc2OC2(CCOCC2)C1	-2.73%	9.46%	10.5%	1.54%	0.395%	-5.8%	16.1%	7.47%	4.3%	6.49%	-15.3%
CC(O)CN1CCN(C(=O)c2cnn(-c3ccc(Cl)cc3)c2)CC1 (configuration not stated)	-8.22%	5.33%	-3.17%	23.3%	6.13%	5.21%	11%	7.52%	1.64%	8.64%	-3.32%
CCc1cccc(OCC(=O)N2CCCC(n3cncn3)C2)c1 (configuration not stated)	-5.42%	13.5%	1.85%	-1.09%	-5.57%	2%	13%	14.3%	5.42%	11.1%	-4.63%
CC(C)(NCC(=O)NCCC#N)c1ccc2c(c1)OCCO2	-3.57%	27%	-8.79%	1.26%	3.49%	-8.42%	17.3%	3.81%	4.43%	23.5%	-9.99%
COc1c(CNC2CCCc3ccccc32)c(C(C)C)nn1C (configuration not stated)	-5.37%	21.6%	-16.6%	17.5%	7.71%	-5.73%	3.59%	6.78%	4.95%	18.3%	-4.82%
c1ncn(CC2CCCCN2Cc2csc(C3CCCC3)n2)n1 (configuration not stated)	-2.71%	-5.2%	-0.0278%	1.89%	9.55%	-1.42%	6.93%	11.4%	10.7%	19.5%	66.7%
CN(c1ccc(F)c(F)c1)S(=O)(=O)c1cc(C(=O)O)cs1	-0.362%	-5.41%	-0.676%	1.81%	-6.32%	-1.6%	-5.95%	10.4%	-0.493%	-1.24%	-2.7%
O=S(=O)(c1cccnc1)N1CCN(CCn2ccnc2)CC1	-4.58%	5.48%	-1.26%	0.536%	-8.81%	-0.455%	11.7%	-0.863%	5.38%	12.5%	-5.5%
Cc1nn(C)c(N2CCOCC2)c1CNC(C)c1cccnc1 (configuration not stated)	-3.55%	6.94%	-10.5%	21.7%	2.62%	7.95%	11.4%	-22.8%	3.16%	10.3%	-6.39%
NCCn1nc(C2CCN(C(=O)CC3CCCCC3)C2)c2nccnc21 (configuration not stated)	-2.44%	-10.7%	3.88%	8.44%	1.57%	-3.5%	-10.5%	11.9%	-8.51%	8.97%	-1.74%
